Our source for the binding signal values is PMC7862700, “An all-to-all approach to the identification of sequence-specific readers for epigenetic DNA modifications on cytosine”.

What all share (test): DAPPL (digital affinity profiling via proximity ligation, sequencing); 10 mM Tris-HCl pH 7.5, 50 mM NaCl, 1 mM DTT, 4% glycerol, room temperature, 30 min; GST-TFs on glutathione beads, 16-mer random dsDNA library, 0.1% formaldehyde crosslink after washing; high values mean tight binding
One assay has as its target T1, FLI1 (Homo sapiens, UniProt Q01543 1-452).
T1 sequence: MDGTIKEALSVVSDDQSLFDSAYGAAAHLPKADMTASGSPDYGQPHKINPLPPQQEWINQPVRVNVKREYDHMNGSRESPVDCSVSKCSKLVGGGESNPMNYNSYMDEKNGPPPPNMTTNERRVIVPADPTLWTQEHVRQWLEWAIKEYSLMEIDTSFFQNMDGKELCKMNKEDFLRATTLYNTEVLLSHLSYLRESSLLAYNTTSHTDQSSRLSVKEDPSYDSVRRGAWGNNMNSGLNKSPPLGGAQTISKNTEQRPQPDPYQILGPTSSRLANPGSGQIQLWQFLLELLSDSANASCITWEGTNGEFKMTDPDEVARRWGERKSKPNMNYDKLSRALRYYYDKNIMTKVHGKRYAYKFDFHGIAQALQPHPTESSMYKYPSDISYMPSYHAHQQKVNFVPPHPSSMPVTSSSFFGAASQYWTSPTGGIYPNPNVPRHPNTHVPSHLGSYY
The settings on record: protein: recombinant; tags: N-terminal GST; dsDNA, one strand shown. Summed up: (§1)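 Beads coated with glutathione captured GST-fused human transcription factors that had been expressed in yeast, and the factors were then given DNA barcodes and pooled with a tag-only sample. The pools were incubated with 200 nmole of a random double-stranded 16-mer DNA library in Tris/NaCl/DTT/glycerol buffer for 30 min at room temperature, washed, crosslinked with 0.1% formaldehyde and proximity-ligated with BsaI/T4 ligase at 37 °C for 1 h. PCR amplification and Illumina NextSeq500 sequencing came last. Binding signal is each hexamer's read frequency for a factor divided by its frequency for the tag-only sample.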

A further assay deals with T2, ELK1 (Homo sapiens, UniProt P19419 1-428).
T2 sequence: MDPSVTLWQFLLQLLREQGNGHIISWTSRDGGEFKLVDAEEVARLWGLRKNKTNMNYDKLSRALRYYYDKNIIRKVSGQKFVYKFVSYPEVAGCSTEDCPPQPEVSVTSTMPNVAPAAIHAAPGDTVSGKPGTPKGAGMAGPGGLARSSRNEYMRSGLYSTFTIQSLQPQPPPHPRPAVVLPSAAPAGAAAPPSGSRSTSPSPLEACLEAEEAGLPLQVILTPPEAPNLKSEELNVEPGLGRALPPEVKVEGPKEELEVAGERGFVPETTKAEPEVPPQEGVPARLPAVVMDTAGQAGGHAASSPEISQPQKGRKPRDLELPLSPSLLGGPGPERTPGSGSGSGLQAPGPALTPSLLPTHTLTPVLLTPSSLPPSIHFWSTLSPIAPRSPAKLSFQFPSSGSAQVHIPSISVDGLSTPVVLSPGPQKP
The settings on record: protein: recombinant; tags: N-terminal GST; dsDNA, one strand shown. Summed up: as §1

The next assay has as its target T3, GABPA (Homo sapiens, UniProt Q06546 1-454).
T3 sequence: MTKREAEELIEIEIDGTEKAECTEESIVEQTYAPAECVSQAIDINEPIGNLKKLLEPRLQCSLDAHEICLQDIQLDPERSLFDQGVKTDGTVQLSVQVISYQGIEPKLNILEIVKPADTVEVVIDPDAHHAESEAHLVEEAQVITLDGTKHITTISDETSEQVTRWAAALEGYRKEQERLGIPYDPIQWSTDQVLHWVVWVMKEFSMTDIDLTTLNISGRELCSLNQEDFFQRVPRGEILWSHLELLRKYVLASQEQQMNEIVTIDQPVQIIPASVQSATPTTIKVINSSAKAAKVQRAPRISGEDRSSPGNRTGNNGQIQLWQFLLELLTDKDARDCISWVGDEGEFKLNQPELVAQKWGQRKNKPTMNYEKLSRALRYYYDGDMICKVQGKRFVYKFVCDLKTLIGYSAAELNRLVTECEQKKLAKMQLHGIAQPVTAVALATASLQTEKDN
The settings on record: protein: recombinant; tags: N-terminal GST; dsDNA, one strand shown. An outline of the steps:
as §1

In a further assay the target is T4, ERG (Homo sapiens, UniProt P11308 1-479).
T4 sequence: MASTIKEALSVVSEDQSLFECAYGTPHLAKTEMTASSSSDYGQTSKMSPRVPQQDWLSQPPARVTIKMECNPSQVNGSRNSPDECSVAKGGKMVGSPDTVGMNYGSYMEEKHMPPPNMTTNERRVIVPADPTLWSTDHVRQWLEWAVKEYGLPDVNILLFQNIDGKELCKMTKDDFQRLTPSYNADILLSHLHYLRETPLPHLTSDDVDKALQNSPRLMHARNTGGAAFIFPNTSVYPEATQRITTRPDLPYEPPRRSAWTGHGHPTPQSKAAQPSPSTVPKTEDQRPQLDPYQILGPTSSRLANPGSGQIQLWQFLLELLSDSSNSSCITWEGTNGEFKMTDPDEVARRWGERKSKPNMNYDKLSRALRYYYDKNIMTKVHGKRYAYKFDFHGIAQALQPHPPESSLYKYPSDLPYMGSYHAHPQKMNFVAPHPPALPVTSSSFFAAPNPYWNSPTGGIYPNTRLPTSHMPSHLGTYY
The settings on record: protein: recombinant; tags: N-terminal GST; dsDNA, one strand shown. Summed up: as §1

For the next assay, the target named is ELF1 (Homo sapiens, UniProt P32519 1-619). The settings on record: protein: recombinant; tags: N-terminal GST; dsDNA, one strand shown. Summed up:
as §1

In another assay the target is T5, EHF (Homo sapiens, UniProt Q9NZC4 1-300).
T5 sequence: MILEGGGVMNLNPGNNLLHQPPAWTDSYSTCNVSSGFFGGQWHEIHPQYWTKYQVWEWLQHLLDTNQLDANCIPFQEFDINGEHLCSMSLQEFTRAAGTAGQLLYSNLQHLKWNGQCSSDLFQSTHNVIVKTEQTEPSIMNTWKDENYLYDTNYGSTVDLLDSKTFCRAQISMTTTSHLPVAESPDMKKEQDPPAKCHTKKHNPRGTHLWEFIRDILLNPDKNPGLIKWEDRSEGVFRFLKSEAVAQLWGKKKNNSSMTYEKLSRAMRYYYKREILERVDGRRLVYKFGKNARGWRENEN
The settings on record: protein: recombinant; tags: N-terminal GST; dsDNA, one strand shown. Summed up: as §1

Another assay addresses SPI1 (Homo sapiens, UniProt P17947 1-270). The settings on record: protein: recombinant; tags: N-terminal GST; dsDNA, one strand shown. Summed up:
as §1

For the next assay, the target named is SPIB (Homo sapiens, UniProt Q01892 1-262). The settings on record: protein: recombinant; tags: N-terminal GST; dsDNA, one strand shown. An outline of the steps:
as §1

Another assay deals with T6, ELK3 (Homo sapiens, UniProt P41970 1-407).
T6 sequence: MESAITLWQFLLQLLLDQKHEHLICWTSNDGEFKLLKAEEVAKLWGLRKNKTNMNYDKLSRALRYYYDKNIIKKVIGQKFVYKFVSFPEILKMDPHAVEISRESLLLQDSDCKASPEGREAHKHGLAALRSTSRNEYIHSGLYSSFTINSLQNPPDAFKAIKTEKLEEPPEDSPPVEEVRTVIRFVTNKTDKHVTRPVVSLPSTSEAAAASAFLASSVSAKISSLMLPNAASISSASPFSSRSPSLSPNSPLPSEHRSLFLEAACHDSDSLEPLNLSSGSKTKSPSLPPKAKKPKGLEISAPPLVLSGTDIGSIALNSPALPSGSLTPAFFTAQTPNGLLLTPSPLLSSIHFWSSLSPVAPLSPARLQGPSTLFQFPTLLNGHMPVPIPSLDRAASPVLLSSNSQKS
The settings on record: protein: recombinant; tags: N-terminal GST; dsDNA, one strand shown. Summed up:
as §1

The target of another assay is T7, FEV (Homo sapiens, UniProt Q99581 1-238).
T7 sequence: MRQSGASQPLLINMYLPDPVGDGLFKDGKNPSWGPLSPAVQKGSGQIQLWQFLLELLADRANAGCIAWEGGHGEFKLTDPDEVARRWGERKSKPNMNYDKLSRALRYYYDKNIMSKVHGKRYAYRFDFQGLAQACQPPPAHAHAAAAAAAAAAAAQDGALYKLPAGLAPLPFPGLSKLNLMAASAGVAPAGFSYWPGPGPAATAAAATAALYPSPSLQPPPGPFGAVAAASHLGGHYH
The settings on record: protein: recombinant; tags: N-terminal GST; dsDNA, one strand shown. An outline of the steps: as §1

A further assay has as its target ETV5 (Homo sapiens, UniProt P41161 1-510). The settings on record: protein: recombinant; tags: N-terminal GST; dsDNA, one strand shown. Summed up: as §1
The next assay has as its target HSF1 (Homo sapiens, UniProt Q00613 1-529). The settings on record: protein: recombinant; tags: N-terminal GST; chain copies: 3; dsDNA, one strand shown. An outline of the steps: as §1
For another assay, the target named is T8, SPIC (Homo sapiens, UniProt Q8N5J4 1-248).
T8 sequence: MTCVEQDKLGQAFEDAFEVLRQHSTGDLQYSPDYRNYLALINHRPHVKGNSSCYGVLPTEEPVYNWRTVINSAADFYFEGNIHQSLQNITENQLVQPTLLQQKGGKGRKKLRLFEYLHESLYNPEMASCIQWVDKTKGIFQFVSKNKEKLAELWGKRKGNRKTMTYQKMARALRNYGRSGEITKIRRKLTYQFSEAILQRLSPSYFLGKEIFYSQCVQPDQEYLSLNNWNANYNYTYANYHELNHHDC
The settings on record: protein: recombinant; tags: N-terminal GST; dsDNA, one strand shown. Summed up:
as §1

The target in a further assay is ELF4 (Homo sapiens, UniProt Q99607 1-663). The settings on record: protein: recombinant; tags: N-terminal GST; dsDNA, one strand shown. An outline of the steps:
as §1

The next assay addresses T9, ELK4 (Homo sapiens, UniProt P28324-2 1-405).
T9 sequence: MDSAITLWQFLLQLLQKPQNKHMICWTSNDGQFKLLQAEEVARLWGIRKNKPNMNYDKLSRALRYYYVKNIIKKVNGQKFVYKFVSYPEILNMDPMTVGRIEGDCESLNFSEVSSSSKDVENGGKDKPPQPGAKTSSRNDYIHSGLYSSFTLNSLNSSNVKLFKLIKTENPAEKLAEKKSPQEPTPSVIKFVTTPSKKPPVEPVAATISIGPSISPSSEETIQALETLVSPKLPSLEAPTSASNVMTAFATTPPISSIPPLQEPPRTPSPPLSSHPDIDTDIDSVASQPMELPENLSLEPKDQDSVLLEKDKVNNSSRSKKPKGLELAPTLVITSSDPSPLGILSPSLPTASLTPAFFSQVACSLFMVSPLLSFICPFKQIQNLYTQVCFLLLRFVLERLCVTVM
The settings on record: protein: recombinant; tags: N-terminal GST; dsDNA, one strand shown. Summed up: as §1

In another assay the target is T10, ETV2 (Homo sapiens, UniProt O00321 1-342).
T10 sequence: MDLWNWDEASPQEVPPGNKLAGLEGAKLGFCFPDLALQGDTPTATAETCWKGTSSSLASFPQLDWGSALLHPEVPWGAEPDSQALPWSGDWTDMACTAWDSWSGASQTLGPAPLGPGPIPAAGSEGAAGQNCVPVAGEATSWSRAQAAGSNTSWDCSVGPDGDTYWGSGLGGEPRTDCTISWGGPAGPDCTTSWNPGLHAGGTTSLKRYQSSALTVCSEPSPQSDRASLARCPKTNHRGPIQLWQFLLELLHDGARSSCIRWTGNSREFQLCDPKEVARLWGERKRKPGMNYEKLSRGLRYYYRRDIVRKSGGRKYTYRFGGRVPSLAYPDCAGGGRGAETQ
The settings on record: protein: recombinant; tags: N-terminal GST; dsDNA, one strand shown. Summed up: as §1

A further assay has as its target T11, ELF3 (Homo sapiens, UniProt P78545 1-371).
T11 sequence: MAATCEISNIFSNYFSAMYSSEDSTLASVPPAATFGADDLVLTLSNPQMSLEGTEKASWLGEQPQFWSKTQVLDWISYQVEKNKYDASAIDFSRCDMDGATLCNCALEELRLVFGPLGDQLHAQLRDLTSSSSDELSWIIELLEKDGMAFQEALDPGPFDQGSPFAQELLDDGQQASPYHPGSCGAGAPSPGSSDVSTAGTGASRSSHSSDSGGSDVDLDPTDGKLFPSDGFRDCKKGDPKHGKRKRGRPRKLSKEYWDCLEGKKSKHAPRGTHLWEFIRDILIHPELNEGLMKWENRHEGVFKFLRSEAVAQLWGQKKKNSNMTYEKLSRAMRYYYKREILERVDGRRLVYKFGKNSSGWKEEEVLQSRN
The settings on record: protein: recombinant; tags: N-terminal GST; dsDNA, one strand shown. Summed up:
as §1

For another assay, the target named is CRX (Homo sapiens, UniProt O43186 1-299). The settings on record: protein: recombinant; tags: N-terminal GST; dsDNA, one strand shown. Summed up: as §1
Chain of CRX (O43186 whole entry): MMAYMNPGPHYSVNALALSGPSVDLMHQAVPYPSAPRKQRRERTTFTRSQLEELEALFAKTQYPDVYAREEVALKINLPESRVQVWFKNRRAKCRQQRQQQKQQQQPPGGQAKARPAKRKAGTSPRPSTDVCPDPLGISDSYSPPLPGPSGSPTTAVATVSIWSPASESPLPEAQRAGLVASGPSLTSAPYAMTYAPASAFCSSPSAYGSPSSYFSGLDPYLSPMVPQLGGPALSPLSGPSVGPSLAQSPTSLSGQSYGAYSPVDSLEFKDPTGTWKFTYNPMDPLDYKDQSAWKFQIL
Another assay has as its target ETV1 (Homo sapiens, UniProt P50549 1-477). The settings on record: protein: recombinant; tags: N-terminal GST; dsDNA, one strand shown. An outline of the steps: as §1

Chain of ELF4 (Q99607 whole entry): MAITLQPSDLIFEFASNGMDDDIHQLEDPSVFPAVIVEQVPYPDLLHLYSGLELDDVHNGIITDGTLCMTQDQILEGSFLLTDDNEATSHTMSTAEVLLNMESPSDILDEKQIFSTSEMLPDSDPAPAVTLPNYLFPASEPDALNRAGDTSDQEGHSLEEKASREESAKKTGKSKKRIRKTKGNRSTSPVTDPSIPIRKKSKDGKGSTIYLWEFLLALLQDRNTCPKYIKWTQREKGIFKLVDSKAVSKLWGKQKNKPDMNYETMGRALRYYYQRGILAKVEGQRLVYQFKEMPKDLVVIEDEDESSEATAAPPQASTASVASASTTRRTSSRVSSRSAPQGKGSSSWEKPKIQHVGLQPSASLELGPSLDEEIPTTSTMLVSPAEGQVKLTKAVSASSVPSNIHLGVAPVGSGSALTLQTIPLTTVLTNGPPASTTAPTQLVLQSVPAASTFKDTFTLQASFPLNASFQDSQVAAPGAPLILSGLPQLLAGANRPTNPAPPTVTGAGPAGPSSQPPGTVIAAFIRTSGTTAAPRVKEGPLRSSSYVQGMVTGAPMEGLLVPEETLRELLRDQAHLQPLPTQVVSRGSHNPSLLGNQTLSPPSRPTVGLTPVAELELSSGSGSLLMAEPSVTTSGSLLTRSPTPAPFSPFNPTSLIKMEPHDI
Chain of ETV5 (P41161 whole entry): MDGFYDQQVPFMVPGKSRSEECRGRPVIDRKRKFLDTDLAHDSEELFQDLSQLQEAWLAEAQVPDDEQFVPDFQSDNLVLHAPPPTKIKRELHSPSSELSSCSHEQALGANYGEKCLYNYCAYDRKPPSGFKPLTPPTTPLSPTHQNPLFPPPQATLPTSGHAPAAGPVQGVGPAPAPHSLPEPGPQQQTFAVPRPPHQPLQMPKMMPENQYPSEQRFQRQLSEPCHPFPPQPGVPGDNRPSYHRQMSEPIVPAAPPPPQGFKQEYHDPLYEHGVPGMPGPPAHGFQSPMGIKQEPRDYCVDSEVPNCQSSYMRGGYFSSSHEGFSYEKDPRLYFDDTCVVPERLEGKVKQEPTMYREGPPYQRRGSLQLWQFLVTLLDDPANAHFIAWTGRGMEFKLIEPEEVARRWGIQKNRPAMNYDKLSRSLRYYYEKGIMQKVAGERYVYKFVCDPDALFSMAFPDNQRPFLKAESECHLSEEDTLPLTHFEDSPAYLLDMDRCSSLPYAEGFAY
Chain of ELF1 (P32519 whole entry): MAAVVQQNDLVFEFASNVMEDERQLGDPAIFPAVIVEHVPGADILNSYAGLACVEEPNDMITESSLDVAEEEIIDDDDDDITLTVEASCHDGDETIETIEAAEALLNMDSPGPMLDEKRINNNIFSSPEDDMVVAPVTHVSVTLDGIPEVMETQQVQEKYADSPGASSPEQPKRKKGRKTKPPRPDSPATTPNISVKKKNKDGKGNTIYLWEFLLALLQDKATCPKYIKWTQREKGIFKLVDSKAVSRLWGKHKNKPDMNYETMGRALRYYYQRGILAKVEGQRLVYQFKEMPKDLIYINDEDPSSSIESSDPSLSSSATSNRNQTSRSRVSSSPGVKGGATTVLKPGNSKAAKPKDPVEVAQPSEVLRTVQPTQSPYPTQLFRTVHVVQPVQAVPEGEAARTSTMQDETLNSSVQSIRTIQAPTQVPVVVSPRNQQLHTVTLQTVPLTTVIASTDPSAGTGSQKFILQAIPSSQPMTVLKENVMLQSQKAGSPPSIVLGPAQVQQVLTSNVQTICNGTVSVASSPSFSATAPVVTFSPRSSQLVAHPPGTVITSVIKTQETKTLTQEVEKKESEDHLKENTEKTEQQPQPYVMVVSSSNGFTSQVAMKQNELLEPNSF
Chain of HSF1 (Q00613 whole entry): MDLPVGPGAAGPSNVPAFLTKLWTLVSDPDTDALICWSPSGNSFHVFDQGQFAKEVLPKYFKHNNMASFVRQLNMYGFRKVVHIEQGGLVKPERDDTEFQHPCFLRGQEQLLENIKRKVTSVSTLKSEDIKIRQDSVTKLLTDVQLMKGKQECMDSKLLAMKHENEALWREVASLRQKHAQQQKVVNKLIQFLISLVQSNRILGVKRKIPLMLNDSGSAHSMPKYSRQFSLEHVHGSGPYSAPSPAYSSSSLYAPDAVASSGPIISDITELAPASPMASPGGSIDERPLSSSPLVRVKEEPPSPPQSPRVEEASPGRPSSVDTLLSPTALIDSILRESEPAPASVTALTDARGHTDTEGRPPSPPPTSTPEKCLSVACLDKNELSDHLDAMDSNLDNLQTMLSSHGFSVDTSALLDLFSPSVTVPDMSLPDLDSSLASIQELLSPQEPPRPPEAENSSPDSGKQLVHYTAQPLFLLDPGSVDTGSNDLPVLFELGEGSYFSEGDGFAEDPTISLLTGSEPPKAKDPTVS
Chain of SPIB (Q01892 whole entry): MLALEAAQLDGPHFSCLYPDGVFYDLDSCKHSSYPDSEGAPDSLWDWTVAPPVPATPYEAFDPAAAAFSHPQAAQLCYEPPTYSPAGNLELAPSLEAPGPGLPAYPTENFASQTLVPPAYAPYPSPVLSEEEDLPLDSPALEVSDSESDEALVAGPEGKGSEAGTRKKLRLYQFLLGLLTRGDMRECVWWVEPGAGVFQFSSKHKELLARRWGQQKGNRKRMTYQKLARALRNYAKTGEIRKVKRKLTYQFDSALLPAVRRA
Chain of ETV1 (P50549 whole entry): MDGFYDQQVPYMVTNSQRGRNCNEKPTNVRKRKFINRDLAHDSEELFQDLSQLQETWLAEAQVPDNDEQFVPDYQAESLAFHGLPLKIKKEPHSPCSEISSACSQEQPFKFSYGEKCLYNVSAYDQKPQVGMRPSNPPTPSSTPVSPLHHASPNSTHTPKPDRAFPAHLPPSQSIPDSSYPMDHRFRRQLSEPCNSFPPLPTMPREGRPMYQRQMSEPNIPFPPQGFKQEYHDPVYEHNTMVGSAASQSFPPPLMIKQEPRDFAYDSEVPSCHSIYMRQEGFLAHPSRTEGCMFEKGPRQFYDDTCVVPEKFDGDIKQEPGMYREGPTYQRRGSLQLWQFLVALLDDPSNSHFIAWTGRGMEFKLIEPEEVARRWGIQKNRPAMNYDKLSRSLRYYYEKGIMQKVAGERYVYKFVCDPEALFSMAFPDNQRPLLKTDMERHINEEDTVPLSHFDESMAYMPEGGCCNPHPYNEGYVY

Take CTCAAA: the binding signal in the assay with FLI1 is 1.2 fold enrichment (6-mer frequency, TF over GST control); with ELK1 it was 1.14 fold enrichment (6-mer frequency, TF over GST control); in the assay with GABPA it was 1.16 fold enrichment (6-mer frequency, TF over GST control); with ERG it was 1.13 fold enrichment (6-mer frequency, TF over GST control); with ELF1 it was 1.25 fold enrichment (6-mer frequency, TF over GST control); with EHF it was 1.11 fold enrichment (6-mer frequency, TF over GST control). The binding signal was 1.29 fold enrichment (6-mer frequency, TF over GST control) in the assay with SPI1; 1.23 fold enrichment (6-mer frequency, TF over GST control) in the assay with SPIB; 1.15 fold enrichment (6-mer frequency, TF over GST control) in the assay with ELK3; 1.28 fold enrichment (6-mer frequency, TF over GST control) in the assay with FEV; 1.18 fold enrichment (6-mer frequency, TF over GST control) with ETV5; 1.24 fold enrichment (6-mer frequency, TF over GST control) with HSF1. Besides, the binding signal in the assay with SPIC is 1.2 fold enrichment (6-mer frequency, TF over GST control); with ELF4, 1.18 fold enrichment (6-mer frequency, TF over GST control); with ELK4, 1.2 fold enrichment (6-mer frequency, TF over GST control); in the assay with ETV2 it was 1.16 fold enrichment (6-mer frequency, TF over GST control); in the assay with ELF3, 1.32 fold enrichment (6-mer frequency, TF over GST control); with CRX, 1.25 fold enrichment (6-mer frequency, TF over GST control). For the same sequence, the binding signal in the assay with ETV1 was 1.2 fold enrichment (6-mer frequency, TF over GST control).
